Results from paper PMC4336329 (PLoS ONE, 2015).
Out of some 310,000 compounds screened, about 14,000 (4.5%) showed an effect of 50% or more. Effects have a minus sign here. The entries come from a sample that favours strong results as a whole.

biological target: human ether-à-go-go-related gene (hERG) potassium channel (human, UniProt Q12809); assay: primary screen, population patch clamp on CHO cells stably expressing hERG; higher = less effect of the substance
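Further: peak tail current of the secondary pulse compared with the same well before compound.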

Chain of human ether-à-go-go-related gene (hERG) potassium channel (Q12809 whole entry, looked up): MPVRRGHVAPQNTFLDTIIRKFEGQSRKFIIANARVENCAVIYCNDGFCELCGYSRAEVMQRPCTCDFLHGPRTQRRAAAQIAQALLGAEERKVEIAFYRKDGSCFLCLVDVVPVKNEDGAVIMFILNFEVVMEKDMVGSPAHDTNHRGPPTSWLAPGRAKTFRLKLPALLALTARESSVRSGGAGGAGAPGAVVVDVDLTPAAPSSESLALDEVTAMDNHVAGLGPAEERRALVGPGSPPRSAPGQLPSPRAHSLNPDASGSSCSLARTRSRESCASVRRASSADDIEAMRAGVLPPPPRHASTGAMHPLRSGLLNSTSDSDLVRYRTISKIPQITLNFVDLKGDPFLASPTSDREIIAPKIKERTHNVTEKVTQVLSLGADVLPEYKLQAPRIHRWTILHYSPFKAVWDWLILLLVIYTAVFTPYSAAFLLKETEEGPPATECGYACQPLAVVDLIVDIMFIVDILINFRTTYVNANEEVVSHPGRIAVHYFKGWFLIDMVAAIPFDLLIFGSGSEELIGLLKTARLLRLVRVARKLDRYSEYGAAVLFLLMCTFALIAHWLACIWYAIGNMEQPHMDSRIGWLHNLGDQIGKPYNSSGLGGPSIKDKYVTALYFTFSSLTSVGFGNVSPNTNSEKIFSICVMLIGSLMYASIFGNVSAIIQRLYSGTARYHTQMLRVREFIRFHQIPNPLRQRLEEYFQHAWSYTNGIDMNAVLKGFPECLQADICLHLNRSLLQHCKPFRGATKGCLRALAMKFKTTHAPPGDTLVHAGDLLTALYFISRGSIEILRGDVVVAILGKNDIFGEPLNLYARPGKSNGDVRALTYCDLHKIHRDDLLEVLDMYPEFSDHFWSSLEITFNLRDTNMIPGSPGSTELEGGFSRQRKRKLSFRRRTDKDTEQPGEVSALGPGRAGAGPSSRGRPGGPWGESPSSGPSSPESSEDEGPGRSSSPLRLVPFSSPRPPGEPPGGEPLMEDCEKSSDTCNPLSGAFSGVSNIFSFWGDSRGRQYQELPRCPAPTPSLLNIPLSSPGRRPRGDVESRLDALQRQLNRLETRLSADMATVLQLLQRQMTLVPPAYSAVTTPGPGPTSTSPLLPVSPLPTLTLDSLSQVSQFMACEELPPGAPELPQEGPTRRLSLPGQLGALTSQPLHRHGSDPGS

Structure (SMILES) | hERG current change (%, negative = inhibition) at 10uM [%]
CCC(=O)NCCn1c(C)cc2ccccc21 | -0.267
Cc1oc(C(C)(C)C)cc1C(=O)N1CCN(c2ccc(C(F)(F)F)cn2)CC1 | -5.33
CCN(CC)CCSc1nnc2c3ccccc3n(CCc3ccccc3)c2n1 | -75.3
Cc1csc(N2CCCC2c2nc3cc(C(F)(F)F)ccc3n2CCOCCO)n1 (stereo not drawn) | -69.1
OCC1(CCc2ccccc2)CCN(Cc2cc(Cl)ccc2O)CC1 | -49.5
O=C(Nc1ccc(Cl)cc1)N(Cc1cccs1)Cc1cccs1 | 0.899
CC(=O)Nc1ccc(C=C(C(C)=O)C(C)=O)cc1 | 2.2
COCCC(=O)N1CCC(C(=O)Nc2ccc(Oc3ccccc3)nc2)CC1 | 17.6
FC(F)(F)c1ccc(N2CCN(c3ncnc4c3nnn4Cc3ccccc3)CC2)nc1 | -2.11
O=C(NC1CCCc2c1cnn2-c1cc(F)cc(F)c1)c1cc[n+]([O-])cc1 (stereo not drawn) | -37.1
O=C(NCC1CCCCC1)c1cc(S(=O)(=O)N2CCCCC2)ccc1N1CCOCC1 | -7.89
COc1cccc2cc(C(=O)Nc3cc(C)cc(C)c3)/c(=N/NS(=O)(=O)c3ccccc3)oc12 | 19.5
O=C(Nc1ccc(-c2nc3ccccc3[nH]2)cc1)c1ccc2c(c1)OCO2 | 6.85
O=C(CSc1nc(-c2ccccc2)cs1)Nc1nccs1 | -8.07
O=C1c2ccccc2C(=O)N1CCCCSc1nnc2c(Cl)cc(Cl)cn12 | -80.2
CCOC(=O)c1ccc(N2CN(CC)CNC2=S)cc1 | 7.25
O=C(CCOc1ccccc1)Nc1ccnn1C1CCN(Cc2ccc(CO)o2)CC1 | 6.52
O=C(c1cc(C(=O)NCc2ccccc2)c(=O)n(Cc2ccccc2)c1)c1cc(Cl)ccc1O | -0.908
CCCc1cc(=O)[nH]c(Nc2ccc(Cl)cc2)n1 | 6.28
Cc1c(C(=O)Nc2ccc(F)cc2)sc2ncn(CC(=O)N3CCCCC3)c(=O)c12 | 1.43
CC(=O)Nc1ccc(S(=O)(=O)NCc2nnnn2-c2ccc(F)cc2)cc1 | 3.41
O=C(Cc1ccc([N+](=O)[O-])cc1)NC1CCCCCC1 | 7.55

Structure (SMILES) | hERG current change (%, negative = inhibition) at 10uM [%]
CCOC(=O)CSc1ncc(-c2ccccc2)nn1 | -6.58
CCCCCN(C(=O)CCC(=O)OC(C)C(=O)NCc1ccccc1)c1c(N)n(CCCC)c(=O)[nH]c1=O (stereo not drawn) | -14.5
CCn1c2ccccc2c2cc(/C=N/O)ccc21 | 40.6
CCN(CC)CCNC(=O)c1ccc(NC(=O)Cc2ccccc2F)cc1 | -6.75
COc1ccccc1N1CC(C(=O)NCCN2C(=O)S/C(=C\c3cccnc3)C2=O)CC1=O (stereo not drawn) | 1.78
Cc1ccc(OCC(O)CN2CCc3ccccc3C2)c(C)c1.Cl (stereo not drawn) | -72.3
O=C(NCCN1CCN(C(=O)c2ccc(F)cc2)CC1)C(=O)NCc1ccccc1 | -73.9
CC(C)Cn1c(N)c(C(=O)COC(=O)c2ccccc2F)c(=O)n(C)c1=O | -14.7
CCc1cccc2c(C(=O)CN3C(=O)NC4(CCc5ccccc54)C3=O)c[nH]c12 (stereo not drawn) | 10.4
C/C(=N\NC(=O)c1ccc(F)cc1)c1cccc(NC(=O)c2cccc(F)c2)c1 | 21.3
COc1ccc(C(CCNCc2ccc(N(C)C)cc2)c2ccccc2)cc1 (stereo not drawn) | -72.2
O=C(Cn1cc([N+](=O)[O-])cn1)Nc1nc2ccccc2s1 | -74.6
Cc1cc(C)c2sc(N(CCN(C)C)C(=O)c3cc(Cl)sc3Cl)nc2c1.Cl | 9.32
C=CCN(Cc1nc(-c2ccccc2)no1)C(=O)c1ccoc1C | -4.69
COc1cccc(CCNC(=O)CC2C(=O)NCCN2Cc2ccc(C)o2)c1 (stereo not drawn) | 15.7
FC(F)(F)c1cccc(OCCN2CCN(Cc3ccccc3)CC2)c1.O=C(O)C(=O)O | -40.8
CC(=O)N1CCN(C(=O)CNC(=O)c2ccc(Br)o2)CC1 | 22.2
O=C1c2ccccc2S(=O)(=O)c2cc(C(=O)N3CCCC3)ccc21 | -1.93
COCCCNC(=O)c1ccc(CS(=O)(=O)c2ccccc2C)o1 | 7.74
CC1CN(c2ccc([N+](=O)[O-])c3cccnc23)CC(C)N1 (stereo not drawn) | -33.4
Cc1ccc(-c2c[n+](CC(=O)Nc3nc(-c4ccccc4)cs3)c3n2CCC3)cc1.[Cl-] | -54.9
N#C/C(=C\c1ccc(N2CCOCC2)o1)C(=O)NCCc1ccccc1 | -57.9

Structure (SMILES) | hERG current change (%, negative = inhibition) at 10uM [%]
CCOC(=O)c1ccccc1NC(=O)C1CCN(c2ncnc3sc(C)c(C)c23)CC1 | -11.4
O=C(c1ccccc1)N1N=C(C(F)(F)F)CC1(O)c1ccccc1 (stereo not drawn) | 10.6
Cc1ccc(C(=O)Nc2nc(N)n(-c3ccccc3)n2)cc1 | -0.817
COc1ccc(-c2cnc(SCCNC(=O)c3ccc4c(c3)OCO4)[nH]2)cc1 | -5.44
COc1cccc(CC2(CO)CCCN(Cc3ccc(OC(F)F)cc3)C2)c1 (stereo not drawn) | -68.6
CCC(C)(C)n1nnnc1C(c1ccc2ncccc2c1)N1CCCCCC1 (stereo not drawn) | 6.75
CC(=O)Nc1ccc(NC(=O)CN2CCCC(C)C2)c(Cl)c1 (stereo not drawn) | -5.17
Cc1nnc(SCC(=O)NCc2cccs2)n1-c1ccccc1 | 1.68
CC(C)n1c(=O)c(C=Nc2ccc(F)cc2)c(O)n(Cc2ccco2)c1=O | -19.7
Cc1ccc2oc(C(=O)N3CCN(CCO)CC3)c(C)c2c1 | 13.7
COc1ccc(Oc2nnnn2-c2ccccc2)cc1 | -16.6
N/C(=N\OC(=O)/C=C/c1ccccc1)c1ccccc1 | 3.82
c1cncc(-c2nc(NCCCn3ccnc3)c3ccccc3n2)c1 | -53.5
COc1ccccc1N1CCN(C(=O)CSc2nnc3n2C(C)(C)Cc2ccccc2-3)CC1 | -37.4
CCOc1ccc(OCCSc2nc(N)cc(=O)[nH]2)cc1 | 1.58
O=C(Nc1ccccc1N1CCOCC1)c1ccc(S(=O)(=O)NCc2ccco2)cc1 | -15.7
COc1ccc(CNCCc2ccccc2)cc1OCC(N)=O | -12
COc1ccccc1NS(=O)(=O)c1cccc(C(=O)NC2CCN(Cc3ccccc3)CC2)c1 | -56
CCN1CCN(c2ccc(S(=O)(=O)N3CCOCC3)cc2NC(=O)CC(C)C)CC1 | 0.99
CCOC(=O)C1CCCN(C(=S)Nc2cccc(Cl)c2)C1 (stereo not drawn) | -5.74
CCCCN(CC)CCNC(=O)c1cc2c(C)nc3ccccc3c2o1 | -53.5
O=C(CCN1CCN(c2ccccc2)CC1)Nc1nccs1 | -9.77
